D3 ag: activates the human D3 dopamine receptor; P35462; D3R DiscoveRx beta-arrestin cells, luminescence, 90 min; max activation, %; hit rate 0.58% among 410,000; in the data active = max activation above about 30%
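Agonist mode: compounds and dopamine controls were applied to plated cells for 90 min at 37 degrees C after an overnight attachment at 1500 cells/well. Luminescent read-out followed 30 - 60 minutes at room temperature with DiscoveRx detection reagent.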
D1 PAM: enhances dopamine response at the human D1 receptor. P21728. HEK293 TREx D1 cells, calcium flux, dopamine EC20 potentiation. potentiation, % at 10 µM. hit rate 0.036% among 360,000; in the data active = potentiation above about 30%
Target sequence (P21728 whole entry, looked up): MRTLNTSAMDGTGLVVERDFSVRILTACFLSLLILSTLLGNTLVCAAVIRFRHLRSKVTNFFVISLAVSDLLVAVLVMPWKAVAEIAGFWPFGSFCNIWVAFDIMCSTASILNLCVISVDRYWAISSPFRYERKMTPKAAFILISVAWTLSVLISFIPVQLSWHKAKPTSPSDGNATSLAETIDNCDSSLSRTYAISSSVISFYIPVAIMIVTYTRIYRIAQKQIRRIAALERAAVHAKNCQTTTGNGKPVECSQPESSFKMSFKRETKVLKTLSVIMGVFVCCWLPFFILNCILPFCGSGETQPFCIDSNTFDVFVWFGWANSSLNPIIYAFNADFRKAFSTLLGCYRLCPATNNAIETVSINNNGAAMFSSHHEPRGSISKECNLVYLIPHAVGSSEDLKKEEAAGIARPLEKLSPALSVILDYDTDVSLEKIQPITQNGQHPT
DRD3 antagonist: D3 dopamine receptor (human) antagonism; P35462; D3R cells, DiscoveRx beta-arrestin luminescence, antagonist mode; stronger effect = lower value; max response, negative = inhibition, %; hit rate 2.5% among 360,000; in the data active = max response below about -50%; inconclusive = no clear call, values can overlap the other calls
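Cells expressing the human receptor were seeded at 1500 cells/well, incubated overnight at 37 degrees C in 5% CO2, then exposed to library compounds with dopamine controls for 90 minutes at 37 degrees C before luminescent detection.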
D1 ag: human D1 receptor agonism; P21728; HEK293 T-REx D1 cells, calcium flux, agonist mode; activation, % at 2 µM; hit rate 1% among 360,000; in the data active = activation above about 30%
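Agonism was scored from calcium flux recorded over 180 s (1 read/s) after pintool compound addition, following a 10-cycle baseline. Cells were inducible force-coupled HEK293 TREx D1, plated overnight at 30 C and loaded with no-wash calcium dye.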
D1 antag: antagonists of human D1 dopamine receptor; HEK293 TREx D1 cells, calcium flux, dopamine EC80; stronger effect = lower value; activity change, negative = inhibition, % at 10 µM; hit rate 3.2% among 360,000; AID 504652; in the data active = activity change below about -30%
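Compound effects on dopamine-evoked calcium signalling were measured in tetracycline-induced HEK293 Trex D1 cells. Dopamine at EC80 followed a 180 s compound pre-read, and fluorescence was tracked kinetically for 180 s more.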
Of the large screens only hits and unclear results are named; the others gave an inactive call; ! = repeats disagree. In the library only some 6% were active in any assay of this set; here they are far more common.

CCCS/C(N)=N/N=C/c1cc(C)ccc1O	none
CCOCCCNC(=O)C1CCN(Cc2ccc(OCc3ccccc3)c(OC)c2)CC1	none
O=C(Nc1nc(-c2ccc(Br)cc2)ns1)c1ccc(F)cc1	none (no result: DRD3 antagonist)
Cc1ccccc1OCc1nc2ccc(S(=O)(=O)N3CCOCC3)cc2[nH]1	none
CC(C)(C)c1cc(NCCCn2ccnc2)n2ncc(-c3ccc(Cl)cc3)c2n1	none
CC(C)n1cc(CN2CCCC(CNS(=O)(=O)c3cccc4cccnc34)C2)cn1 (stereo not drawn)	D1 antag -48.7
O=C(ONC(=O)C1CCCCC1C(=O)NOC(=O)c1ccccc1)c1ccccc1 (stereo not drawn)	D3 ag 82 (no result: D1 PAM, D1 ag, D1 antag)
C=C[C@@]1(C)CC(=O)[C@]2(O)[C@@]3(C)[C@@H](O)CCC(C)(C)[C@@H]3[C@H](O)[C@H](OC(C)=O)[C@@]2(C)O1	D3 ag 35.7! (no result: D1 PAM, D1 ag, D1 antag)
N#C/C(=C\c1ccc(O)cc1)C(=O)NCc1cccc(Cl)c1	D1 ag 53
Cc1nnc(SCC(=O)Nc2ccccc2C(=O)NC2CC2)s1	none
CCOC(=O)c1ccc(NC(=O)c2c(NCc3cc(OC)c(OC)cc3OC)sc3c2CCCC3)cc1	none (no result: DRD3 antagonist)
CCOc1ccc(Br)cc1S(=O)(=O)Nc1ccc(C(=O)Nc2ccc(C)cc2)cc1	none
COc1ccc(CCN2CCC(CNC(=O)c3cnn(-c4ccccc4)c3C3CCN(C(=O)OC(C)(C)C)CC3)CC2)cc1	D1 ag 38 (no result: DRD3 antagonist)
CCN(Cc1ccncc1)Cc1nc(-c2ccc(C(=O)OC)cc2)no1	none
N#C/C(=C/c1ccc(-c2ccc(S(N)(=O)=O)cc2)o1)c1nc2ccccc2s1	D1 ag 265.4
COCCNC(=O)CSc1nc(-c2cc(OC)c(OC)c(OC)c2)[nH]c1-c1ccc(Cl)cc1	none (no result: DRD3 antagonist)
COc1cccc(NC(=O)Cn2c(=O)n(CCc3ccccc3)c(=O)c3c4c(sc32)CN(C(C)=O)CC4)c1	none (no result: DRD3 antagonist)
O=C(OCCN1C(=O)c2cccc3c(N4CCOCC4)ccc(c23)C1=O)c1ccc(Cl)cc1Cl	D1 ag 165, D1 antag -37
c1ccc(SCCN2CCc3ccccc3C2)cc1	DRD3 antagonist -91.0, D1 antag -73.1
Cc1ccc2oc(C(=O)Nc3ccc(S(=O)(=O)Nc4nc(C)cc(C)n4)cc3)cc(=O)c2c1	none (no result: DRD3 antagonist)
CCOC(=O)c1ccc(NC(=O)C(C)Sc2nc(=O)cc(N)n2CCc2ccccc2)cc1 (stereo not drawn)	none (no result: DRD3 antagonist)
O=S(=O)(NCCc1nnc2ccc(SCc3cccc(Cl)c3)nn12)c1ccccc1	none (no result: DRD3 antagonist)
Cc1ccsc1C1C=C(c2cccc(Br)c2)Nc2ncnn21 (stereo not drawn)	D1 ag 43
CCC(=O)c1ccc(OCc2ccc(C#N)cc2)cc1	D1 antag -37
Cc1cccc(OCCCCNCc2ccccc2)c1	DRD3 antagonist inconclusive
CCCCOc1cccc(C(=O)Nc2cc(NC(=O)c3ccco3)ccc2OC)c1	none (no result: DRD3 antagonist)
FC(F)(F)c1cccnc1Oc1ccc(C2=NCCS2)cc1	D1 ag 37
OC(CNC1Cc2ccccc2C1)COc1ccc(Cl)cc1 (stereo not drawn)	DRD3 antagonist inconclusive, D1 ag 40
CN(c1cccc(NC(=O)c2ccc(Cl)c(S(=O)(=O)Nc3ccccc3)c2)c1)S(C)(=O)=O	D3 ag 52, D1 antag -42
CCc1c(C)sc(NC(=O)c2cc(C(C)C)on2)c1C#N	D1 antag -32
CCC1CCCCN1C(=O)COC(=O)c1cc2ccccc2cc1O (stereo not drawn)	D1 antag -32
COc1ccc(N2CC(C)Cn3c2nc2c3c(=O)n(CCN3CCOCC3)c(=O)n2C)cc1 (stereo not drawn)	none
COc1ccc(C(=O)NCC(c2ccc(Cl)cc2)N2CCCCC2)cc1 (stereo not drawn)	none (no result: DRD3 antagonist)
COc1ccccc1NC(=O)c1cc2c(n(-c3ccc(C)cc3)c1=O)CC(C)(C)CC2=O	D1 antag -30.9 (no result: DRD3 antagonist)
Cc1ccc(OCC(=O)Nc2c(C(=O)c3ccc(Cl)cc3)oc3ccccc23)cc1C	none (no result: DRD3 antagonist)
Cc1cccc(-n2c(=O)c3c(c4cc(C)ccc4n3C)n(Cc3ccccc3F)c2=O)c1	none (no result: DRD3 antagonist)
CN(C)C(CNC(=O)c1ccc(NC(=O)c2cccs2)cc1)c1ccccc1 (stereo not drawn)	none
CN(C)CCCN(C(=O)c1ccc2c(c1)CCCC2)c1nc2cc3c(cc2s1)OCO3	D1 ag 39
CSC1=NSC2=NC(=O)/C(=C\c3coc4ccccc4c3=O)C(=N)N12	D1 ag 306, D1 antag -48
O=C(OCCN1C(=O)c2cccc3c(N4CCOCC4)ccc(c23)C1=O)c1ccccc1Cl	D1 ag 167
COc1ccc(N(C)S(=O)(=O)c2cccc(C(=O)Nc3cccc(C(=O)NC4CC4)c3)c2)cc1	D1 antag -53
CC(C)CSC1=NSC2=NC(=O)/C(=C\c3coc4ccccc4c3=O)C(=N)N12	D1 ag 240
Cc1cc(C)cc(NC(=O)C(=O)NCC(c2cccnc2)N2CCc3ccccc3C2)c1 (stereo not drawn)	none (no result: DRD3 antagonist)
CC(=O)N1CCCc2cc(S(=O)(=O)N3CCCC(C(=O)Nc4cccc(F)c4)C3)ccc21 (stereo not drawn)	none
N#CC1=C(S)N(c2ccccc2)C(c2ccc(-c3ccc(Cl)c(Cl)c3)o2)NC1=O (stereo not drawn)	D1 ag 63
COCCN=c1scc(-c2ccco2)n1/N=C/c1ccc(O)c(O)c1O	D3 ag 117
CCCCCNCc1ccc(Br)cc1	DRD3 antagonist inconclusive
CCc1ccc(NC(=O)CSc2nc3c(c(=O)[nH]2)CN(Cc2ccc(C)cc2)CC3)cc1	none (no result: DRD3 antagonist)
Cc1ccc(Nc2sc(C(=O)c3ccccc3)c(N)c2S(=O)(=O)c2ccccc2)c(C)c1	none (no result: DRD3 antagonist)
COc1ccc(-c2cc(C(=O)Nc3c(Cl)cccc3Cl)no2)cc1OC	none (no result: DRD3 antagonist)
CCOc1ccc(CCNC(=O)c2cn(-c3cccc(OC)c3)c(=O)c3ccccc23)cc1	D1 antag -42 (no result: DRD3 antagonist)
N[C@@H](CCC(=O)N[C@@H](CS)C(=O)NCC(=O)O)C(=O)O	none (no result: D1 PAM, DRD3 antagonist, D1 ag, D1 antag)
COc1ccc(-c2noc(CCC(=O)NCc3ccco3)n2)cc1	D1 antag -37
CCSc1nc2ccccc2n1CC(N)=O	none

Screens: PubChem, National Center for Advancing Translational Sciences (NCATS)
